Screening results deposited in PubChem by National Center for Advancing Translational Sciences (NCATS).
Sampled rows, rich in hits. Any-hit rate of the full collection: about 7.6%.
Tau fil binding = tau filament binding | P10636 | recombinant tau filaments, thioflavin S fluorescence, 15 h; filaments grown with octadecylsulfate alongside compound | Potency, µM (series often up to 57.1 µM) | 2% of 71,000 active;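 further: actives lower thioflavin S fluorescence by blocking filaments or displacing dye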
Target sequence (P10636 whole entry, looked up): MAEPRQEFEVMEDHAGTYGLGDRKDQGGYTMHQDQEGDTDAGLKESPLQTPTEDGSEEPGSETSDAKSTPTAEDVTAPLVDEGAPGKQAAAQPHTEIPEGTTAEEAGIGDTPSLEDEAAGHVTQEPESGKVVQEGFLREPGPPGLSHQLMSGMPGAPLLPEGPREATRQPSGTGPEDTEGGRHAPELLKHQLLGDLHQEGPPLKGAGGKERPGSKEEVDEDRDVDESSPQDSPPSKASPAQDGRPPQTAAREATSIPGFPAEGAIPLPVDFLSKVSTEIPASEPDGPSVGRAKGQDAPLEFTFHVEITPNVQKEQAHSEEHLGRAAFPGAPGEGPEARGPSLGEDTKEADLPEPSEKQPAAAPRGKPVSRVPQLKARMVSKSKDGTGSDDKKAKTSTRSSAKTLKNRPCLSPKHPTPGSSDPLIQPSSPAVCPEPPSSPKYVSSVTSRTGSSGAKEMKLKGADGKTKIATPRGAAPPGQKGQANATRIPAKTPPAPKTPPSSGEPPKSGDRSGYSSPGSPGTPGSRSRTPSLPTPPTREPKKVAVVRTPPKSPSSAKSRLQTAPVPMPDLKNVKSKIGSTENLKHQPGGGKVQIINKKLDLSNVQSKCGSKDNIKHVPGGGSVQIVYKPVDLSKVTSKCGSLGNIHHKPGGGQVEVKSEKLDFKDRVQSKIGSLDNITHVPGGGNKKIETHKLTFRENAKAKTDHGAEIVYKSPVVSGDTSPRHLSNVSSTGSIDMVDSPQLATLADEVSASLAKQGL
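His-tagged recombinant human tau (exons 2, 3 and 10 included), 1 uM, was induced to fibrillize by 30 uM sodium octadecylsulfate with compound present. After 15 h at 37 C, thioflavine S fluorescence (ex 450, em 510 nm) was read.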
TSHR agonist = agonists of human thyroid stimulating hormone receptor; P16473; HEK293-CNG-TSHR cells (CNG channel as cAMP sensor), membrane potential dye, cAMP; Potency, µM (highest dose often 57.1 µM), hits mostly activators; 0.48% of 73,000 active; active means well fitted activation curve with a large enough effect in the main read-out, with a control signal flat, not every such curve was filed as active; inconclusive means small, poorly fitted or top-dose-only effect, or a change in a side signal; inactive means no such curve, though single readings can be large or run the other way; reference of the percent scale not stated here;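 further: the control signal comes from parental cells without the receptor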
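HEK 293 cells stably expressing TSHR and a modified CNG channel, with CNG-only parental cells as counterscreen, were preloaded 60 min at room temperature with membrane potential dye containing 100 uM RO 20-1724. Compound exposure was 30 min, and depolarization was read as fluorescence at 590 nm.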
CRE-bla Fsk = CRE-bla signaling modulation under forskolin stimulation | Potency, µM (doses to about 38.2 µM), actives largely listed as activators | CHO CRE-bla reporter (cAMP response element driving beta-lactamase), forskolin EC10, beta-lactamase ratio | 2.5% of 71,000 active | AID 662; active means well fitted activation curve with a large enough effect in the signal ratio, with a control signal flat, not every such curve was filed as active; inconclusive means small, poorly fitted or top-dose-only effect, or effect the other way, or a change in a side signal; the % refers to the signal ratio
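Using CellSensor CRE-bla CHO cells in Opti-MEM with 0.5% dialyzed FBS, compounds were titrated with EC10 NKH 477 for 3 h at 37 °C. CCF4 ratio (460/530 nm) gave %Activity; AC50 derived.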
HEK293 cAMP cs = counter-screen for TSHR agonists: cAMP increase in parental HEK293; parental HEK293 CNG cAMP sensor, membrane potential fluorescence; Potency, µM (highest dose often 57.1 µM), actives largely listed as activators; AID 938; 2.5% of 73,000 active; further: nearly all actives have a fitted effect of over 55% in size
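Parental HEK 293 cells stably expressing a modified CNG channel (no TSHR) report cAMP rise as membrane depolarization. Membrane potential dye with 100 uM RO 20-1724 was loaded for 60 min at room temperature, then compound added for 30 min; fluorescence read at 590 nm.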
ERK AVP inh = blocks ERK signaling stimulated by vasopressin | HEK293-V1b, vasopressin-stimulated pERK AlphaScreen | 0.99% of 72,000 active | Potency, µM (series often up to 57.5 µM), usual class: inhibitors; further: nearly all actives have a fitted effect of over 55% in size
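qHTS, compounds titrated on V1b-expressing HEK293 cells. Preincubation 30 min at 37C, vasopressin 25 nM for 5 min, lysis 10 min, bead incubation 5 hr at room temperature.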
A number is an active result; i = inactive; ? = inconclusive; nt = not tested or not shown; ! = not active in a repeat; [ ] = dose if it differs, or a comment. Unless noted, the call rests on the fitted dose curve; in most records, active means well fitted curve in the direction sought with a large enough effect; inconclusive means small, poorly fitted or top-dose-only effect, or another doubt; inactive means no such curve, though single readings can be large; an effect the other way counts as inactive or inconclusive.

SMILES	Tau fil binding	TSHR agonist	CRE-bla Fsk	HEK293 cAMP cs	ERK AVP inh
CC1CCC(C(C)(C)O)CC2=C1CCC2C (stereo not given)	nt	nt	nt	nt	i
CCCCn1c(CN(Cc2ccccc2)Cc2ccccc2)nc2c1c(=O)n(C)c(=O)n2C	i	?	?	?	i
O=C(c1ccco1)N1CCC2(CC1)CCN(c1ccccn1)CC2	i	i	i	i	?
CCCN(CCC)C(=O)CSc1nc2n[nH]c(C)c2c(=N)n1-c1ccc(OCC)cc1	i	nt	2.5µM	i	?
COc1ccc(-c2ccc3c(n2)CCCN3C[C@H](O)CN2CCCc3nc(C)c(C)cc32)cc1	nt	i[11.4 µM]	nt	i[11.4 µM]	i[11.5 µM]
COc1cccc(Cn2c(=O)c(-c3ccccc3)nc3cnc(N4CCNCC4)nc32)c1	i	?	?	?	i
O=C(c1cnccn1)N1CCC2(CCN(Cc3nccs3)CC2)CC1	i	i	i	i	i
COc1ccc(C(=O)c2ccccc2)c(O)c1O	nt	nt	nt	nt	i
COC(=O)c1ccc(C(/C=C/[C@@H](C)C(=O)N(C)C)NC(=O)OCc2ccccc2)cc1 (stereo not given in full)	i	i	i	i	i
COCCNc1nc(C)nc2c1nc(-c1ccccc1)n2C1CCN(Cc2ccccc2)C1 (stereo not given)	i	?	?	?	i
CC1CCC2C(=O)OC(CN3C(=O)c4ccccc4C3=O)CN2C1c1ccc(Br)cc1 (stereo not given)	nt	i[11.4 µM]	nt	i[11.4 µM]	i[11.5 µM]
CCNc1ncc2nc(-c3ccc(Cl)cc3)c(=O)n(CCC#N)c2n1	i	i	2µM	i	i
O=C(NCCN1CCCC1)c1ccc(Cc2nc3ccccc3[nH]2)cc1	nt	i	nt	i	nt
CCN(CC)CCCC(C)NC(=O)c1ccc(Cc2nc3ccccc3[nH]2)cc1 (stereo not given)	nt	i	nt	i	nt
Cc1cc(C)c(C(=O)CSc2nnc(-c3ccccc3Br)o2)cc1C	i	?	i	16µM	i
COc1ccc(O[C@H]2C=C[C@@H](c3ccccc3)O[C@H]2COC(=O)CC/C(C)=N\O[C@@H](C)c2cn([C@H](CO)Cc3ccccc3)nn2)cc1	nt	i[11.4 µM]	nt	i[11.4 µM]	i[11.5 µM]
CCCC[C@@H]1C[C@H]1C(NC(=O)c1ccco1)c1ccccc1C(F)(F)F (stereo not given in full)	i	?	i	32µM	i
Cc1cccc(-n2cnc3c(c2=O)c2nc4ccccc4nc2n3Cc2ccco2)c1	12.6µM	i	?	i	i
Cc1ccc(S(=O)(=O)N2CCC(C(=O)N[C@@H](C)C(=O)Nc3ccc4c(c3)OCO4)CC2)cc1	10µM	i	i	i	i
CCOc1ccc(-c2nnc(SCC(=O)N3CCN(c4ccccc4)CC3)o2)cc1	i	i	i	i	i
CNc1oc(-c2ccco2)nc1C#N	i	i	i	i	i
COCOc1cc(OC)ccc1C(=O)/C=C\c1ccc2c(c1)OCO2	nt	?	nt	?	i[11.5 µM]
C=CCC1(C)OC=Cc2nc3cc(Cl)c(Cl)cc3nc21 (stereo not given)	nt	i[11.4 µM]	nt	i[11.4 µM]	i[11.5 µM]
Cn1c(=O)c(CCc2ccccc2)nc2cnc(OCc3ccccc3)nc21	i	?	i	1µM	i
COC(=O)c1ccccc1NC(=O)c1ccc2c(c1)C(=O)N(Cc1ccco1)C2=O	i	i	i	i	i
SMILES	Tau fil binding	TSHR agonist	CRE-bla Fsk	HEK293 cAMP cs	ERK AVP inh
CCn1c(NC(=O)c2cccs2)nc2ccccc21	i	?	?	16µM	i
CCCc1cc(=O)n2[nH]c(-c3cc(OC)c(OC)c(OC)c3)nc2n1	i	25.1µM	i	i	i
C[N+]1(CCCC[N+]2(C)CCCCCCC2)CCCCCCC1	i[11.4 µM]	i[11.4 µM]	i[7.6 µM]	i[11.4 µM]	i[11.5 µM]
COc1ccc(CCn2c(C)cc(C(=O)CSc3nnc(N)s3)c2C)cc1	i	?	i	25µM	20µM
CC(C)n1c2ccccc2c2nc3ccccc3nc21	i	?	1.58µM	?	i
COC(=O)CC(=O)CSc1nc2c(cc1C#N)CCCCC2	i	i	?	i	i
Cc1cc(C(=O)CSc2nnc(N)s2)c(C)n1CCc1ccc(Cl)cc1	i	?	i	25µM	i
CC(=O)c1c(COC(=O)c2cccnc2)nc2ccccc2[n+]1[O-]	20µM	i	?	i	i
CCNc1ncc2nc(-c3cccs3)c(=O)n(Cc3cccc(OC)c3)c2n1	i	?	?	?	i
N#Cc1cccc(NC(=O)N2CCC3(CC2)CCN(C(=O)c2cnccn2)CC3)c1	i	i	i	i	i
O=C(Nc1nc2ccccc2n1CCOc1ccccc1)c1ccco1	i	?	i	25.1µM	?
CCOC(=O)c1cnc2c(C(F)(F)F)cccc2c1N1CCOCC1	15.8µM	i	i	i	?
Cc1ccc(CCNC(=O)C2CCCN2S(=O)(=O)c2ccc3c(c2)CCC(=O)N3)cc1 (stereo not given)	i	i	i	i	i
Cc1ccc(S(=O)(=O)n2ccnc2)cc1C	i	?	i	20µM	nt
CCC(Sc1nc2n[nH]c(C)c2c(=N)n1-c1ccc(C)c(Cl)c1)C(=O)N1CCOCC1 (stereo not given)	i	i	?	i	i
Nc1ccn([C@@H]2CC[C@H](CO)O2)c(=O)n1	i	i	i	i	i
CCc1nc2sc3ccccc3c(=O)c2c(=O)n1Cc1ccco1	16µM	i	i	i	i
O=C(c1cc(C(F)(F)F)cc(C(F)(F)F)c1)N1CCC2(CC1)CCN(c1ncccn1)CC2	i	i	i	i	i
Cc1cc(NC(=O)c2cc(-c3ccccn3)nc3ccccc23)no1	i	i	?	i	i
COC(=O)c1ccccc1NC(=O)Cn1c(-c2nonc2N)nc2ccccc21	i	?	?	16µM	i
Cc1nc2cnc(OCc3ccccc3)nc2n(Cc2ccc(F)cc2)c1=O	i	?	?	?	i
Cc1ccc(C)n1-n1c(C)nc2sc(-c3ccccc3)cc2c1=O	i[11.4 µM]	?	?	3.2µM	i
Nc1ccc(Cl)cc1Cl	i	?	i	i	i
COc1ncc2nc(CCc3ccccc3)c(=O)n(C)c2n1	i	?	i	?	i
Cc1cc(C)c2nc(-c3ccccn3)cc(C(=O)Nc3cc(C)on3)c2c1	i	?	i	15.8µM	i
Cc1cccc(N=c2oc3cc(O)ccc3cc2C(N)=O)c1	i	i	13µM	i	i
CCC(C)NC(=O)c1cnn2c(C)c3c(nc12)CCCC3 (stereo not given)	i	nt	13µM	i	i
COc1ccc(CCNc2cc(=O)[nH]c(N)n2)cc1	15.8µM	i	?	i	i
